# What was measured:
# Assay in all cases: DAPPL (digital affinity profiling via proximity ligation, sequencing); 10 mM Tris-HCl pH 7.5, 50 mM NaCl, 1 mM DTT, 4% glycerol, room temperature, 30 min; GST-TFs on glutathione beads, 16-mer random dsDNA library, 0.1% formaldehyde crosslink after washing; high values mean tight binding
# Conditions in all cases: protein: recombinant; tags: N-terminal GST; dsDNA, one strand shown
# [1] = target: T1, FLI1 (Homo sapiens, UniProt Q01543 1-452)
# T1 sequence: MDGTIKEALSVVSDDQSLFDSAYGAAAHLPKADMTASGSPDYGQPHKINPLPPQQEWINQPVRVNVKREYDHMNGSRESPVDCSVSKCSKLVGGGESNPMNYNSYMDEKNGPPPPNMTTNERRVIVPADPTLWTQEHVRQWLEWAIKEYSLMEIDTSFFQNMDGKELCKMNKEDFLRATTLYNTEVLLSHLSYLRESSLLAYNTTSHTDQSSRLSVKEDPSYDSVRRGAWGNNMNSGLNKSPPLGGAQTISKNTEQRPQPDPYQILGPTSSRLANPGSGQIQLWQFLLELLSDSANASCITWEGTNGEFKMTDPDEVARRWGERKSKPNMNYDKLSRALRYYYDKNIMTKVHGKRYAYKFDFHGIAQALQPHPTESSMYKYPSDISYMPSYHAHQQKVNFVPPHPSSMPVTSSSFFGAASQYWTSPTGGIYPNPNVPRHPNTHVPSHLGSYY
# Procedure, shortened: (§1)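 After expression in yeast as GST fusions, human transcription factors were bound to glutathione beads, DNA-barcoded and mixed with a tag-only sample. The pools were incubated with 200 nmole of a 16-mer random double-stranded DNA library in Tris/NaCl/DTT/glycerol buffer (30 min, room temperature), washed and crosslinked with 0.1% formaldehyde. Proximity ligation with BsaI/T4 ligase ran for 1 h at 37 °C, before PCR amplification and sequencing on an Illumina NextSeq500. Binding signal is a hexamer's read frequency for a factor divided by its frequency for the tag-only sample.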
# [2] = target: T2, ELK1 (Homo sapiens, UniProt P19419 1-428)
# T2 sequence: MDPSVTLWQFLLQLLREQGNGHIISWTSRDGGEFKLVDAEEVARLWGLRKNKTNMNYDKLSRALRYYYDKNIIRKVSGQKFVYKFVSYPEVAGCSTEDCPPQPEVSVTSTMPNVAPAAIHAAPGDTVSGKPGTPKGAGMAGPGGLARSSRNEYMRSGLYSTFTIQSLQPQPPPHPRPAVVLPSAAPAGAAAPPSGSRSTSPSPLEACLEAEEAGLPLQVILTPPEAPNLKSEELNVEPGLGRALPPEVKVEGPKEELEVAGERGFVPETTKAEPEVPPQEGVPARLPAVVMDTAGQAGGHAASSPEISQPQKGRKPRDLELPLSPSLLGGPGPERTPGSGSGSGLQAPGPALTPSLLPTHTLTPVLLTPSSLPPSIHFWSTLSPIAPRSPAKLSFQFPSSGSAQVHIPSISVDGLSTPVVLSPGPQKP
# Procedure, shortened: as §1
# [3] = target: T3, GABPA (Homo sapiens, UniProt Q06546 1-454)
# T3 sequence: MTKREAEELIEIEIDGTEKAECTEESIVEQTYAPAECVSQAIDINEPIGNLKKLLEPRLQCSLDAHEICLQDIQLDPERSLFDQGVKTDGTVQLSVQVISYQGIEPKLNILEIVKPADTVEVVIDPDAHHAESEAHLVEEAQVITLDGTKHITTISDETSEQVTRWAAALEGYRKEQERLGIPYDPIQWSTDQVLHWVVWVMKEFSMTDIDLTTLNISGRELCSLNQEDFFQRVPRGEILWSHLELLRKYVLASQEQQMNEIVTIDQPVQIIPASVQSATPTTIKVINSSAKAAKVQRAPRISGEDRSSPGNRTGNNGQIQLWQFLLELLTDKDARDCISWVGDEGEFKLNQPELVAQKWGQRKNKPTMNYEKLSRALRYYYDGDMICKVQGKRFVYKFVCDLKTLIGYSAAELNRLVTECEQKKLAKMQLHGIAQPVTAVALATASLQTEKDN
# Procedure, shortened: as §1
# [4] = target: T4, ERG (Homo sapiens, UniProt P11308 1-479)
# T4 sequence: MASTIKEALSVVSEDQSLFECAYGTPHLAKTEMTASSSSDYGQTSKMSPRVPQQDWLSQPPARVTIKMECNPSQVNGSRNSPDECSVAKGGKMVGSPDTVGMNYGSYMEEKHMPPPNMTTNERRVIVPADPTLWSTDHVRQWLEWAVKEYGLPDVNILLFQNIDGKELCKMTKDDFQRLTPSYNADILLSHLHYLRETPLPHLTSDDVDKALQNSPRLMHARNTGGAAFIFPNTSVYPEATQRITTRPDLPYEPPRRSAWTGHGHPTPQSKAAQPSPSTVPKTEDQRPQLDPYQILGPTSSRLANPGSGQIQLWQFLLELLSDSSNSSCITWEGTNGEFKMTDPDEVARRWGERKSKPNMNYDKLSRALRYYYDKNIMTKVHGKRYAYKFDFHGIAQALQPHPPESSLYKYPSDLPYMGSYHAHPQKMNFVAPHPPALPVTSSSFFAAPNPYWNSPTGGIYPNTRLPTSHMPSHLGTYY
# Procedure, shortened: as §1
# [5] = target: T5, EHF (Homo sapiens, UniProt Q9NZC4 1-300)
# T5 sequence: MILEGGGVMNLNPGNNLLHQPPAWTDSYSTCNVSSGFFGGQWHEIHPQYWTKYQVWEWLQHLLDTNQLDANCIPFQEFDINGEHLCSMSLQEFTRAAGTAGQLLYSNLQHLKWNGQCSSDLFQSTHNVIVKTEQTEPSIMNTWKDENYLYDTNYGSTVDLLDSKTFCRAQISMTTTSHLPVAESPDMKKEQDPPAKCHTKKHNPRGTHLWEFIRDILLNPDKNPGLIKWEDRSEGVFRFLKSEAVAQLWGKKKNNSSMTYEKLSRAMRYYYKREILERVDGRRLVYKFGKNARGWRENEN
# Procedure, shortened: as §1
# [6] = target: SPI1 (Homo sapiens, UniProt P17947 1-270)
# Procedure, shortened: as §1
# [7] = target: SPIB (Homo sapiens, UniProt Q01892 1-262)
# Chain of SPIB (Q01892 whole entry): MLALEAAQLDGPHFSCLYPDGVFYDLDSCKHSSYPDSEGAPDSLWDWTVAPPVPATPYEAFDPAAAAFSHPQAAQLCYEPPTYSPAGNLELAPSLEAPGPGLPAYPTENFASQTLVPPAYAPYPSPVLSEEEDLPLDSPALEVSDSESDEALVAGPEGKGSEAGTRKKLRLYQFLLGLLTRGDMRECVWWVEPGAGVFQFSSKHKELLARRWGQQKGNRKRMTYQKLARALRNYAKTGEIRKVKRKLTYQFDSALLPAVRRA
# Procedure, shortened: as §1
# [8] = target: T6, FEV (Homo sapiens, UniProt Q99581 1-238)
# T6 sequence: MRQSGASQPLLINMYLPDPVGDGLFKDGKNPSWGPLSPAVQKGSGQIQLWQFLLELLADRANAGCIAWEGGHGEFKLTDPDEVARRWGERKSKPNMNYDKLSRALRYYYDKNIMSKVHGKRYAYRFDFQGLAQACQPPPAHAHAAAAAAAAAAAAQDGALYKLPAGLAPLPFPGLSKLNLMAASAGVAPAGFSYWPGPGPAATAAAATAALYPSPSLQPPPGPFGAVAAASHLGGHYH
# Procedure, shortened: as §1
# [9] = target: ETV5 (Homo sapiens, UniProt P41161 1-510)
# Chain of ETV5 (P41161 whole entry): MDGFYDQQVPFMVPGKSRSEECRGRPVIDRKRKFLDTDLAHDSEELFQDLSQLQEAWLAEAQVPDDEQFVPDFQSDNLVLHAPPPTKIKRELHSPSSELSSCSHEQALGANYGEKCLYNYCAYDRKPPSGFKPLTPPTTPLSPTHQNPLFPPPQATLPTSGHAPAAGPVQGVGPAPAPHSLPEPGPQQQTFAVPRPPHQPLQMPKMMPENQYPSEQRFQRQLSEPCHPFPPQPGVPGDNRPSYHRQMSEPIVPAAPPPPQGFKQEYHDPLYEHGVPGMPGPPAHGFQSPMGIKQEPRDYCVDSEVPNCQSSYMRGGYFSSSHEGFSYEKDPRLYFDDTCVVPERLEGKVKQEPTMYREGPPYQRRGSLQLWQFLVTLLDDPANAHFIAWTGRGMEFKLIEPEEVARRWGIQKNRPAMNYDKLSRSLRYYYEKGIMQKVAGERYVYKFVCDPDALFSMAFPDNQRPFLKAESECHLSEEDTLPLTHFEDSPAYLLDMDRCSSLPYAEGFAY
# Procedure, shortened: as §1
# [10] = target: T7, SPIC (Homo sapiens, UniProt Q8N5J4 1-248)
# T7 sequence: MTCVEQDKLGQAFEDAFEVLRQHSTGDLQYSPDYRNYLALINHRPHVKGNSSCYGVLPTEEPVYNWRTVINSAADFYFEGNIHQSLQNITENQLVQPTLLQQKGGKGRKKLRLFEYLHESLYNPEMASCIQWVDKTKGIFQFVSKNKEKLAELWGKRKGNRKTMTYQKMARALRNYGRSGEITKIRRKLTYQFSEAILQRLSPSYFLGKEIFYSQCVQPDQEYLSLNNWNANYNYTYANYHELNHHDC
# Procedure, shortened: as §1
# [11] = target: ELF4 (Homo sapiens, UniProt Q99607 1-663)
# Chain of ELF4 (Q99607 whole entry): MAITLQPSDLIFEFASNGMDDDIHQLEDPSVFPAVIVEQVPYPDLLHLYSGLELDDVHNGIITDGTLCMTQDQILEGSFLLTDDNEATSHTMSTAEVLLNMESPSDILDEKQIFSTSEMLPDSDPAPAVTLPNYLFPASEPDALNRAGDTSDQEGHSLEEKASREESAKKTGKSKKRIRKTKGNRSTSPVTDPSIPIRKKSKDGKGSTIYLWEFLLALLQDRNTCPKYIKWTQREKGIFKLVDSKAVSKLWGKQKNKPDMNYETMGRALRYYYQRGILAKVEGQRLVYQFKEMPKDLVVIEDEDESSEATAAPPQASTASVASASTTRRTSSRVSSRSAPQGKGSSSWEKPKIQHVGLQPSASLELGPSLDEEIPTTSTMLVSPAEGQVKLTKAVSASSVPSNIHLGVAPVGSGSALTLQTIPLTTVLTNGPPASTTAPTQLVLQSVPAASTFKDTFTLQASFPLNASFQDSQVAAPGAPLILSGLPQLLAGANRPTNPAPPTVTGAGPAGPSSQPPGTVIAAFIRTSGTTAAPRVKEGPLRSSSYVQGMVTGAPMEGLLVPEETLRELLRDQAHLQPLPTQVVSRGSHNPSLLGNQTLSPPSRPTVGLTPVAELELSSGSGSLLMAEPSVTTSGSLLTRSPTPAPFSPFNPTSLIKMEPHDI
# Procedure, shortened: as §1
# [12] = target: ETV1 (Homo sapiens, UniProt P50549 1-477)
# Chain of ETV1 (P50549 whole entry): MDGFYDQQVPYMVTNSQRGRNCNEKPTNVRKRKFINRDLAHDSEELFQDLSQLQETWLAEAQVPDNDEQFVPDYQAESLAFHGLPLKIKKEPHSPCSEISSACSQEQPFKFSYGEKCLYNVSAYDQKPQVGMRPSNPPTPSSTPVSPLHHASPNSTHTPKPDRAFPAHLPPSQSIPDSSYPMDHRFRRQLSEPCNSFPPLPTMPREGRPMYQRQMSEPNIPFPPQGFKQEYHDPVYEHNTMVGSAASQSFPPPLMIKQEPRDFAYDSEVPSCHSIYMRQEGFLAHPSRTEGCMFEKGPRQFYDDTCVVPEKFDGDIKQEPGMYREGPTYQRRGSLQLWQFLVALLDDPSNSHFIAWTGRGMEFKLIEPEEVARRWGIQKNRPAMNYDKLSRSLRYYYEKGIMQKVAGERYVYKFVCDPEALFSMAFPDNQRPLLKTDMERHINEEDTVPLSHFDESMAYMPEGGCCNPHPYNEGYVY
# Procedure, shortened: as §1
# [13] = target: T8, ERF (Homo sapiens, UniProt P50548 1-548)
# T8 sequence: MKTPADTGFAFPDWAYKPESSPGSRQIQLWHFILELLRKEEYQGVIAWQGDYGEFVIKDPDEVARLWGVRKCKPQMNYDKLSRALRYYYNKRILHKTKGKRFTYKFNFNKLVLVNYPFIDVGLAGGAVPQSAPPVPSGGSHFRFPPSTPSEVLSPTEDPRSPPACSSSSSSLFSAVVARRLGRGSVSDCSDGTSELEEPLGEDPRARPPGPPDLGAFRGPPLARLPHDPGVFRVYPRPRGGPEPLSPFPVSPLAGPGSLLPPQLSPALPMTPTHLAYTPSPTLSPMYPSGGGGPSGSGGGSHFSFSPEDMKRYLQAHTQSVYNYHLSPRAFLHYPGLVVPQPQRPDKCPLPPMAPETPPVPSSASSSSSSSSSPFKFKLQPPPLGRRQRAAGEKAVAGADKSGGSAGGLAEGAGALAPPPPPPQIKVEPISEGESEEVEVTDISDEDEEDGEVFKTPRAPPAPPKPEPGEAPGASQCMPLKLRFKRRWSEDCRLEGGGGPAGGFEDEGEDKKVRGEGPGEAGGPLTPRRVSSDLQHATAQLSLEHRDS
# Procedure, shortened: as §1
# [14] = target: T9, ETV3L (Homo sapiens, UniProt Q6ZN32 1-361)
# T9 sequence: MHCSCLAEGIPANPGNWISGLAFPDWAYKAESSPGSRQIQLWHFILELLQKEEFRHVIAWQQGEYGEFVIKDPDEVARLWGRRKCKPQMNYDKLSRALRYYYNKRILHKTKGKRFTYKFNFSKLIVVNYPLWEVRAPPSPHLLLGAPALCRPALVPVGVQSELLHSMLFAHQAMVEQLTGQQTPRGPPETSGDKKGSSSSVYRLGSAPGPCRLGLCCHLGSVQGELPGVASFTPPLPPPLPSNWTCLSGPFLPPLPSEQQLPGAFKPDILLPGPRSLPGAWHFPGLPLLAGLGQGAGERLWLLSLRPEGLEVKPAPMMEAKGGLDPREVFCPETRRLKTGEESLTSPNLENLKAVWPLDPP
# Procedure, shortened: as §1
# [15] = target: T10, ETV3 (Homo sapiens, UniProt P41162-2 1-143)
# T10 sequence: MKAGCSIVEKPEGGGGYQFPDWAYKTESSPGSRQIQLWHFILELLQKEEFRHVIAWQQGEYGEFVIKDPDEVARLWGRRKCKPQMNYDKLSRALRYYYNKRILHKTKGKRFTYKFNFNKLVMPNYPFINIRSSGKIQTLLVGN
# Procedure, shortened: as §1
# [16] = target: T11, ETS2 (Homo sapiens, UniProt P15036 1-469)
# T11 sequence: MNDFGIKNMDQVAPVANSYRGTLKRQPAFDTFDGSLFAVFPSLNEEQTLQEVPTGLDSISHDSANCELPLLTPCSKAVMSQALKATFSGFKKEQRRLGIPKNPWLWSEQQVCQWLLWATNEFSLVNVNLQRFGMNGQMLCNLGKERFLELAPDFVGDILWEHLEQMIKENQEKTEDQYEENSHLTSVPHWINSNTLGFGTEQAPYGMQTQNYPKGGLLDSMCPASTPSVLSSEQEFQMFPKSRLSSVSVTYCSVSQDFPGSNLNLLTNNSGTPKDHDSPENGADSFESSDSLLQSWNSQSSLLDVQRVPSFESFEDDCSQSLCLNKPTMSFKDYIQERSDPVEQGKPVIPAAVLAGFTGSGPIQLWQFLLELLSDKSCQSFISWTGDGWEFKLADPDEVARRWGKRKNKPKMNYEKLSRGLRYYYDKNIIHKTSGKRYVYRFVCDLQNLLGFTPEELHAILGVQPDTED
# Procedure, shortened: as §1
# [17] = target: T12, SPDEF (Homo sapiens, UniProt O95238 1-335)
# T12 sequence: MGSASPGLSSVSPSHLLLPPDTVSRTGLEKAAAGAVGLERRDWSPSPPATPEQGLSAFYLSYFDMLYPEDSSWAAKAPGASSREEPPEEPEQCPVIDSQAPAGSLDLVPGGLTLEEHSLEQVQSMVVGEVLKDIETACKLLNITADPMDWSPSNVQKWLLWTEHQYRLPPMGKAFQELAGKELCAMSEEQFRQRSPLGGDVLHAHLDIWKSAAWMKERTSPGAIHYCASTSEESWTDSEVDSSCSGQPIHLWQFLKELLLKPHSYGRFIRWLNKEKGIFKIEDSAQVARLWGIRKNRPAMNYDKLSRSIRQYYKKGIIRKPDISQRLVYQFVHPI
# Procedure, shortened: as §1
Sequence,binding signal [1],binding signal [2],binding signal [3],binding signal [4],binding signal [5],binding signal [6],binding signal [7],binding signal [8],binding signal [9],binding signal [10],binding signal [11],binding signal [12],binding signal [13],binding signal [14],binding signal [15],binding signal [16],binding signal [17]
CCGATG,"1.07 fold enrichment (6-mer frequency, TF over GST control)","1.1 fold enrichment (6-mer frequency, TF over GST control)","1.18 fold enrichment (6-mer frequency, TF over GST control)","1.06 fold enrichment (6-mer frequency, TF over GST control)","1.03 fold enrichment (6-mer frequency, TF over GST control)","1.08 fold enrichment (6-mer frequency, TF over GST control)","1.2 fold enrichment (6-mer frequency, TF over GST control)","1.08 fold enrichment (6-mer frequency, TF over GST control)","1.11 fold enrichment (6-mer frequency, TF over GST control)","1.2 fold enrichment (6-mer frequency, TF over GST control)","1.14 fold enrichment (6-mer frequency, TF over GST control)","1.1 fold enrichment (6-mer frequency, TF over GST control)","1.1 fold enrichment (6-mer frequency, TF over GST control)","1.1 fold enrichment (6-mer frequency, TF over GST control)","1.12 fold enrichment (6-mer frequency, TF over GST control)",–,–
TGGTGC,"1.12 fold enrichment (6-mer frequency, TF over GST control)","1.14 fold enrichment (6-mer frequency, TF over GST control)","1.1 fold enrichment (6-mer frequency, TF over GST control)","1.16 fold enrichment (6-mer frequency, TF over GST control)","1.15 fold enrichment (6-mer frequency, TF over GST control)","1.12 fold enrichment (6-mer frequency, TF over GST control)","1.06 fold enrichment (6-mer frequency, TF over GST control)","1 fold enrichment (6-mer frequency, TF over GST control)","1.1 fold enrichment (6-mer frequency, TF over GST control)","1.14 fold enrichment (6-mer frequency, TF over GST control)","1.07 fold enrichment (6-mer frequency, TF over GST control)","1.06 fold enrichment (6-mer frequency, TF over GST control)","1.11 fold enrichment (6-mer frequency, TF over GST control)","1.05 fold enrichment (6-mer frequency, TF over GST control)","1.17 fold enrichment (6-mer frequency, TF over GST control)","1.01 fold enrichment (6-mer frequency, TF over GST control)","1.19 fold enrichment (6-mer frequency, TF over GST control)"
